Among the data in PubChem BioAssay AID624414 (National Center for Advancing Translational Sciences (NCATS), 2012) are activation values, retold here.

About 480 (0.12%) of roughly 410,000 compounds were called active. The sample holds actives, similar compounds and a random draw of the others, so the mix is not that of the screen. Values without a mark were called inactive. Cut-off read from the data, not from the text of the source: active = activation above about 50%; inconclusive = mostly about 30% to 49%; inactive = weaker than that.

Sequence of Mucolipin-1 (Homo sapiens) (Q9GZU1 whole entry, looked up): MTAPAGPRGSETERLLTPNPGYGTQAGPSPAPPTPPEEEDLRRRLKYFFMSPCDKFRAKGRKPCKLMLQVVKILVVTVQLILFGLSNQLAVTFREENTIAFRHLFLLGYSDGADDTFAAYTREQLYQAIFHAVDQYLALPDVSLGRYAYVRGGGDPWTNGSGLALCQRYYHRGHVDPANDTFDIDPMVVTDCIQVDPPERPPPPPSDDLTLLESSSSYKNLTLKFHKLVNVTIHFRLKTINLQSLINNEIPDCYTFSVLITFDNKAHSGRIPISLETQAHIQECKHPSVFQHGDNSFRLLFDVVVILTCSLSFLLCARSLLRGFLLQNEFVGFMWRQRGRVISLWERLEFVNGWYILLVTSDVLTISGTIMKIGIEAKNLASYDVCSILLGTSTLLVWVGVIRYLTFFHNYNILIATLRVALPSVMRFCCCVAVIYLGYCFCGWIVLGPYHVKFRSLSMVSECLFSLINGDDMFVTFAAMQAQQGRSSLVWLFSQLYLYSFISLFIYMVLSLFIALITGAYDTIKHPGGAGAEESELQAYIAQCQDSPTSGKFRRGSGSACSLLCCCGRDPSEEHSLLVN

The experiment addresses Mucolipin-1 (Homo sapiens) (UniProt Q9GZU1). Nature of the experiment: qHTS for Agonists of the Human Mucolipin Transient Receptor Potential 1 (TRPML1). Note: 0% is about no effect. To be noted: TRPML1-expressing cells, Ca2+ dye fluorescence, FDSS; stronger effect = higher value. A digest of the protocol: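 Tet-induced TRPML1-DL cells, 1,500 per well, cultured overnight, were loaded with a no-wash Ca2+ dye for 45–90 min. Calcium fluorescence was recorded on the FDSS for 110 s after compound addition, before the EC80 agonist (4 uM 54-4) was added.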
As for `SCc1nc2ccc(Cl)cc2[nH]1`, the activation was -0.507%.

Consider `CC1=C(c2ccc(F)cc2)S(=O)(=O)N=C1N1CCC(C(=O)NCCc2ccccc2C)CC1`, for which the activation was 2.54%. Regarding `CN(C)c1cccc2ccccc12`, the activation was -0.266%.

In the case of `CCOC(=O)N1CCC(NC(=O)c2cnn(-c3cccc(C)c3)c2C2CCN(C(=O)OC(C)(C)C)CC2)CC1`, the activation was 0.0606%. The result for `Cc1cccc(N2CCN(C(c3ccccc3)c3nnnn3CC3CCCO3)CC2)c1C` (stereo unspecified) reads 83.5% (active); that for `COc1ccc(NC(=O)C2CCCN(S(=O)(=O)c3cccc4nonc34)C2)cc1Cl` (stereo unspecified), 0.791%. The result for `Cc1nc(N2CCN(c3ccccn3)CC2)c2c(C)c(C(=O)Nc3ccc(F)c(Cl)c3)sc2n1` reads -0.23%; that for `CC(C)(C(=O)NO)c1ccccc1`, -0.108%. Next, `CN(C)c1ccc(/C=C/c2sc3ccccc3[n+]2C)cc1`: -0.317%.

`CCOCCCNC(=O)c1ccc2nc(CCc3ccccc3)oc2c1`: the activation was 2.82%.

Take `CC(C(=O)N1CCc2ccccc21)N(C)CC(=O)Nc1ccc(F)cc1` (stereo unspecified): the activation is 51.7% (active).

Turning to `Cc1cc(C)c(/C=C2\C(=O)Nc3ccccc32)[nH]1`, the activation is 92% (active).

Take `Cc1csc(NCC(=O)c2c[nH]c3ccccc23)n1`: the activation was -0.545%.

In the case of `COc1ccc(Cl)cc1NC(=O)c1sc2nc3c(cc2c1N)CN(C)CC3`, the activation is 1.12%. The result for `CCCCCCCNc1ccc(/C=C/c2ccnc3ccccc23)cc1` reads 6.43%; that for `CC(OC(=O)Cc1ccc(F)cc1)C(=O)N1CCc2ccccc21` (stereo unspecified), 1.15%.

As to `Cc1nn(CC(=O)O)c(=O)c2cc3cc(F)ccc3n12`, the activation was -0.613%. For the compound `O=C(CSc1nccn1Cc1ccc(Cl)cc1)NCc1ccccc1`, the activation is -1.21%. Next, `COC(=O)C1=C(C(=O)OC)[C@@H]2N(Cc3ccccc3)c3ccccc3[C@@]23C[C@@H](C(=O)OC)N(S(=O)(=O)c2ccc(C(F)(F)F)cc2)C3=N1`: -0.417%; `O=C(CSc1ncc(-c2ccccc2)[nH]1)Nc1ccc(F)cc1F`: 2.97%. On to `COc1cc(NS(=O)(=O)c2cccs2)cc(OC)c1`, for which the activation was -1.48%.
